Assay results taken from PMC7819943, “Rice protein-binding microarrays: a tool to detect cis-acting elements near promoter regions in rice”.
Over roughly 68,000 sequences, “fluorescence intensity (a.u.)” has its median near 9,100; the highest 2% begin near 16,000. This excerpt belongs to a sample that is enriched for the highest values.

The sequences below were run against OsWRKY34 (Oryza sativa, UniProt Q0JBA9 1-250) (assay: protein-binding microarray (RPBM); PBS, 2% BSA, 51.3 ng/ul salmon testes DNA, 50 uM zinc acetate, 200 nM TF, 25 C, 1 h; high values mean tight binding). Conditions: protein: recombinant; tags: N-terminal polyhistidine and DsRed monomer fusion (pET32a); label: CyDye5-dUTP incorporated in the synthesized complementary strand; 3' TTTTT single-stranded linker to array surface; dsDNA, one strand shown.
Sequence of OsWRKY34 (Q0JBA9 entry or part of it): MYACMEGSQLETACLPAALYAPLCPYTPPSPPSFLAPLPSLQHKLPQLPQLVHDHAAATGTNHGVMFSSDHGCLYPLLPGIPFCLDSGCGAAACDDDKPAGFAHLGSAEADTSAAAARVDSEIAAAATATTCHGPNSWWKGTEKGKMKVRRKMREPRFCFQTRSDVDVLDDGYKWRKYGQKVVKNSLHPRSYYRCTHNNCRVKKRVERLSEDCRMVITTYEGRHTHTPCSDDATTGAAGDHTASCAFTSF
Outline: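 An Axon 4000B scanner gave the binding signal as per-feature fluorescence intensity in arbitrary units. This followed washing of a custom Agilent array that had been incubated for 1 h at 25 °C with 200 nM protein in PBS, 2% BSA, salmon testes DNA and 50 µM zinc acetate. The proteins were transcription factors fused at the N-terminus to polyhistidine and DsRed, expressed in E. coli BL21-CodonPlus and purified on Ni–NTA.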

Sequence	binding signal
TAAATGTTTAACGTTGTTGACTTTTTTAAACATGTTTGACCGGAGTCACCTAGTGCAG	13500 fluorescence intensity (a.u.)
AGTTTTTTTTTCAGCTTTTTGGTTTCTTTTGCTGTTGTTTCGGAGTCACCTAGTGCAG	10300 fluorescence intensity (a.u.)
GGACGGCGGCGAGCGGCGAGGAGGAGGCGGGGAGGTGGGACGGAGTCACCTAGTGCAG	9580 fluorescence intensity (a.u.)
TTAGATTTTTCTTACAACCATTTGCATTGATTTTTTTTTTCGGAGTCACCTAGTGCAG	8960 fluorescence intensity (a.u.)
GGTTGGTGCTGTATTGTTTGAGGGGAGGGGATTCCATTTTCGGAGTCACCTAGTGCAG	47400 fluorescence intensity (a.u.)
ACCATGTTGACTTTTTGCACATTTATAGAATCTTTTGGTACGGAGTCACCTAGTGCAG	21800 fluorescence intensity (a.u.)
ACTCTATTTAGATATTTTCCCACGCATCCGTCTCCTCCTCCGGAGTCACCTAGTGCAG	9420 fluorescence intensity (a.u.)
GGTCCCGTTCCGATCCTCACTCGGTCACTCATCTTTCCTTCGGAGTCACCTAGTGCAG	8730 fluorescence intensity (a.u.)
ATTTAGGGAAATTATAACCATGCCACTCTGTCGTGTTTTCCGGAGTCACCTAGTGCAG	9180 fluorescence intensity (a.u.)
CTATTGGCTCATACCTTTTTTCAGTGGCTGGGTGTAGGTTCGGAGTCACCTAGTGCAG	8840 fluorescence intensity (a.u.)
TTGCTTTTGTGTTCGGTTTTTCTATTTTTTCTATTTTCTTCGGAGTCACCTAGTGCAG	13700 fluorescence intensity (a.u.)
ACACCGTTGACTTTTTAGTACGTATTTGACCATTCGTCTTCGGAGTCACCTAGTGCAG	36700 fluorescence intensity (a.u.)
TCGTGTTGGTGGTGGTGGTGGTGTGCGGGCGGGCGGGCGCCGGAGTCACCTAGTGCAG	33300 fluorescence intensity (a.u.)
TCTGCGCTCCCGCATGCCGGCCGCTGAATCATCGTCAATCCGGAGTCACCTAGTGCAG	9000 fluorescence intensity (a.u.)
TGGTGTTGTCGGTGTGTGGGTGGTGATATACTTTTTTTTTCGGAGTCACCTAGTGCAG	11600 fluorescence intensity (a.u.)
GGCCATGCTTGAATCTCTCGCCTGACATTCAGACTTCAGACGGAGTCACCTAGTGCAG	8390 fluorescence intensity (a.u.)
TGTCGCCATCGTATCACCGTCGCGTCGCCATCCCGTCGCCCGGAGTCACCTAGTGCAG	8070 fluorescence intensity (a.u.)
CCCGTCAACGCCACCTCACCGTTGACGTTGCCACTCTCTTCGGAGTCACCTAGTGCAG	16800 fluorescence intensity (a.u.)
ATATCTACTCCCGGTTTCTGCTGGATTCCTTCCTTTTTCTCGGAGTCACCTAGTGCAG	17500 fluorescence intensity (a.u.)
AAAACACCAAATTAGTTTTATTAAAACTAACTTTCAAATACGGAGTCACCTAGTGCAG	11900 fluorescence intensity (a.u.)

Sequence	binding signal
ACCTCGGTAATAAAAGATGATCTAACGTAAAATTTATTATCGGAGTCACCTAGTGCAG	23300 fluorescence intensity (a.u.)
TGTTTTGTGGGGAGGGGTGTACATATACAACTTAGTACTCCGGAGTCACCTAGTGCAG	20300 fluorescence intensity (a.u.)
ATCAATCTATTAGAATACTTATTACTGTATCTACTTATGTCGGAGTCACCTAGTGCAG	8690 fluorescence intensity (a.u.)
AACTTTACAATTTTTTTATGTCATCCATGTCACATGTTTTCGGAGTCACCTAGTGCAG	9030 fluorescence intensity (a.u.)
GCAAACTTTATTGCTCCGCGTTCTTCCTTTCTCTGTGTTTCGGAGTCACCTAGTGCAG	8910 fluorescence intensity (a.u.)
GTGGCGTCAAAGTATTGAGGGCGGGGATGCGGCCACCGTACGGAGTCACCTAGTGCAG	8640 fluorescence intensity (a.u.)
ATTCTTCATTCTTTTTGTGTGTGTTTCAGTGTGTTTGTTTCGGAGTCACCTAGTGCAG	15800 fluorescence intensity (a.u.)
CGTTCTCTGTCTGTCCCGCACTCCCGCCTTTTGCCAAAGCCGGAGTCACCTAGTGCAG	9610 fluorescence intensity (a.u.)
ATGCTCCTACTTTCCTTTGCTGTATATATTACTCCATTTGCGGAGTCACCTAGTGCAG	8260 fluorescence intensity (a.u.)
TCACGGCCCCGCCGACCTCACGTCACCTTTTGTTGCGAGTCGGAGTCACCTAGTGCAG	8110 fluorescence intensity (a.u.)
TGCAGGCTTCCACCGCCCGCCTGTCATTGTCGCCCACTGCCGGAGTCACCTAGTGCAG	8760 fluorescence intensity (a.u.)
TCTTGACCAACGTTTAACCATTCGTTTTATTTAAAATTTTCGGAGTCACCTAGTGCAG	9450 fluorescence intensity (a.u.)
CGTGTGGGTGGGTGGGTGGAGTGGACTGGTTTCTGTGAGCCGGAGTCACCTAGTGCAG	18500 fluorescence intensity (a.u.)
TAGTCCACCTTTTATTACCCAAGTTTCAATTTGGACCACCCGGAGTCACCTAGTGCAG	9740 fluorescence intensity (a.u.)
GTGCTCGGCTCCTCTCTCAGTAGCTTGTATGTGTCAGTTGCGGAGTCACCTAGTGCAG	10500 fluorescence intensity (a.u.)
GATTAGAATCCGGGTGGGCTGTTTCCACCACAAGAAACTACGGAGTCACCTAGTGCAG	8990 fluorescence intensity (a.u.)
GCGCATGGTGTTCGGGAAGAAGTACATCGTCGAGGAGGGGCGGAGTCACCTAGTGCAG	8540 fluorescence intensity (a.u.)
TTCCTTTTGTCCTCCATGCTCTCTGTATGTCGGTATTTTACGGAGTCACCTAGTGCAG	10500 fluorescence intensity (a.u.)
GTGGACTTTTTTCCTTCTCCTTTTCCTTTGTGTTGTTTCGCGGAGTCACCTAGTGCAG	8860 fluorescence intensity (a.u.)
CTTCTTATCTCCCATATCTTAGGGTGTGTTTCGTTTTATGCGGAGTCACCTAGTGCAG	8050 fluorescence intensity (a.u.)

Sequence	binding signal
TCCGTGACTATGCTTCTTCTTTTCTTTAATTTTCACCAGACGGAGTCACCTAGTGCAG	8750 fluorescence intensity (a.u.)
AACAAGGGAGGGAGGGGCGGCGATCTCCATCTGGCGAGCACGGAGTCACCTAGTGCAG	10900 fluorescence intensity (a.u.)
GGGTGGGGAAGAAGAGGGGAAGCGGGGAGGAGGAGAGGGACGGAGTCACCTAGTGCAG	9680 fluorescence intensity (a.u.)
GGAGCGATGACGTTCTATACCTTCGGCCTTCGTTTGACCGCGGAGTCACCTAGTGCAG	10600 fluorescence intensity (a.u.)
TGCCTCCTTTTGTTTTGCGTCTCCTTATCAGAGTGGATTGCGGAGTCACCTAGTGCAG	8350 fluorescence intensity (a.u.)
GGTGGAGGAGGTGGGCGGGGAAAGCGGCGACGTGAGGCGGCGGAGTCACCTAGTGCAG	14400 fluorescence intensity (a.u.)
TTTTTTTCTCCTCATTATTCTTCTTTTCTTTCTCTATATTCGGAGTCACCTAGTGCAG	9180 fluorescence intensity (a.u.)
CAGCTATCGTTATTCTGAAGATCCACCAAGCACAATCTTACGGAGTCACCTAGTGCAG	8280 fluorescence intensity (a.u.)
GGGCTGTTATCTCTGATGTGTTTTCTGCCTCTCATGTCATCGGAGTCACCTAGTGCAG	17000 fluorescence intensity (a.u.)
AATAGATGACGTTGTTGACTTTTTCTCATATGTTTGACCACGGAGTCACCTAGTGCAG	13000 fluorescence intensity (a.u.)
TATTTTATCTCACTGGCTATTTCCTATGATTATTTATTTCCGGAGTCACCTAGTGCAG	11400 fluorescence intensity (a.u.)
CGTTGACTTTTTTAAATATATAATTATTAATTTTTTTTCTCGGAGTCACCTAGTGCAG	23900 fluorescence intensity (a.u.)
TGTGTGGTAGTTCGGGGTGGACCTACTTCTAATTATTGGGCGGAGTCACCTAGTGCAG	14100 fluorescence intensity (a.u.)
CTTTCTTTCTTTCTTTCTTCTTTTTTTTCTTTTTTTTTTGCGGAGTCACCTAGTGCAG	8640 fluorescence intensity (a.u.)
TTTTTCTTGTGCTCTATCCATCCATGCCATGCCATTCATCCGGAGTCACCTAGTGCAG	10200 fluorescence intensity (a.u.)
CCATTGACTTTTTGTCCAACGTTTGACCATTCGTCTTATTCGGAGTCACCTAGTGCAG	17000 fluorescence intensity (a.u.)
GTGGGTATGGTTGACTTGACGGACGTACTACTCCATACTACGGAGTCACCTAGTGCAG	8190 fluorescence intensity (a.u.)
CGGTTTTGACGGACGTGGTGCCCACGTGGCTAGTTTGACTCGGAGTCACCTAGTGCAG	8980 fluorescence intensity (a.u.)
GCTGTTTCCTGGAGGTTCCATCCATGCTATCCTGTGCTCGCGGAGTCACCTAGTGCAG	8470 fluorescence intensity (a.u.)
